# Screens as filed in PubChem BioAssay.
# DT40 TDP1 CPT – DT40-hTDP1 cell growth loss with CPT; Potency, µM (highest dose often 46.2 µM), for the others: at the top dose activity change, negative = growth inhibition, usual class: inhibitors; 420,000 tested, 12% active; chicken DT40 Tdp1-/-;hTDP1 cells + 20 nM CPT, ATP luminescence, 48 h; AID 686979; also: nearly all actives have a fitted effect of over 55% in size
#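 Chicken DT40 Tdp1-/- cells complemented with human TDP1, 400 cells/well, exposed to compounds plus 20 nM camptothecin for at least 48 h at 37 C; viability read as ATP content by CellTiter-Glo luminescence.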
# TDP1 cell noCPT – qHTS for Inhibitors of human tyrosyl-DNA phosphodiesterase 1 (TDP1): qHTS in cells in absence of CPT; DT40 Tdp1-/- hTDP1 cells, no CPT, ATP luminescence, 48 h; Potency, µM (doses to about 46.2 µM), inactives show top-dose activity change, negative = growth inhibition, usual class: inhibitors; 420,000 tested, 15% active; AID 686978, 2013; also: nearly all actives have a fitted effect of over 55% in size
#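 Camptothecin absent (DMSO only). Human TDP1-complemented DT40 knockout cells, 400 cells/well, 37 °C for minimum 48 hr; ATP measured via CellTiter-Glo, 30 min dark incubation, luminescence.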
# KB-3-1 tox – kills parental KB-3-1 adenocarcinoma cells; KB-3-1 viability, CellTiter-Glo ATP luminescence, 72 h; 400,000 tested, 1.4% active; AID 1347075; Potency, µM (top dose mostly 46.1 µM), most hits filed as cytotoxic; also: nearly all actives have a fitted effect of over 60% in size
#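 Viability of parental KB-3-1 cells, measured by CellTiter-Glo luminescence, followed a 72 h incubation at 37 °C with pinned compounds in phenol-red-free DMEM containing 10% FBS.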
# HT1080-NT tox – kills 2HG-producing HT-1080-NT fibrosarcoma cells. 360,000 tested, 1.6% active. HT-1080-NT fibrosarcoma viability, CellTiter-Glo ATP luminescence, 48 h. AID 686970. Potency, µM (highest dose often 46.1 µM), for the others: top-dose activity, negative = less viability, most hits filed as cytotoxic;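 also: NT is the 2HG producing partner of a matched IDH1 knockdown line; 0% = DMSO-treated cells and -100% = media-only wells without cells; nearly all actives have a fitted effect of over 55% in size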
#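 Viability of the 2HG-overproducing fibrosarcoma line after 48 hours of compound exposure at 37 degrees C was determined by luminescence with CellTiter-Glo, and concentration-effect curves were then fitted and categorized.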
# KB-V1 cytotox – kills drug-selected multidrug resistant KB-V1 cells | Potency, µM (series often up to 46.1 µM), most hits filed as cytotoxic | AID 1347076 | KB-V1 MDR cells viability, CellTiter-Glo, 72 h | 400,000 tested, 3.4% active; also: nearly all actives have a fitted effect of over 60% in size
#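 In this primary screen, KB-V1 cells overexpressing P-gp are incubated with library compounds (lowest to highest concentration) for 72 h at 37 degrees C before a luminescent ATP viability read.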
# HT1080 IDH1KD tx – kills HT-1080 cells with IDH1 knockdown. HT-1080 IDH1 knockdown viability, ATP luminescence, 48 h. 360,000 tested, 2% active. Potency, µM (titrated, usually from 46.1 µM), for inactives: top-dose activity, negative = toxicity, most hits filed as cytotoxic;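 also: 0% = DMSO wells and -100% = cell-free medium wells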
#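 Luminescent ATP read-out (CellTiter-Glo, 10 min at room temperature) after 48 h compound exposure at 37 °C gave viability of IDH1-knockdown HT-1080 cells. Activity was normalised to DMSO and cell-free wells, then fitted as concentration-response curves.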
# Active calls of the source: *; i = inactive; ? = inconclusive; · = not tested or not shown; [ ] = dose if it differs, or a comment. A selection: hits, their analogues and other compounds. The true share with any hit is near 19%. Calls follow the shape of the dose curve; as a rule, active = well fitted curve in the direction sought with a large enough effect; inconclusive = small, poorly fitted or top-dose-only effect, or another doubt; inactive = no such curve, though single readings can be large; an effect the other way counts as inactive or inconclusive. Unless noted, % is scaled to controls: 0 for no effect and ±100 for the full control effect; potency is read from the fitted curve at half-maximal effect.
SMILES,DT40 TDP1 CPT,TDP1 cell noCPT,KB-3-1 tox,HT1080-NT tox,KB-V1 cytotox,HT1080 IDH1KD tx
CCCC(=O)NC(c1ccc(N(C)C)cc1)c1ccc2cccnc2c1O (configuration not stated),0.651µM*,0.92µM*,?,?,i,?
Cc1ccc(C)c(NC(=O)N2CCC(N3CCN(Cc4ccc(F)cc4)C(=O)C3=O)CC2)c1,-22.0%,0.1%,i,·,i,·
CN(CCc1ccccc1)C(C(=O)c1ccc2c(c1)OCO2)c1nnnn1-c1ccccc1NC(=O)OC(C)(C)C (configuration not stated),14.6µM*,16.4µM*,?,-8.2%,?,-17.7%
CCOc1cccc(/C=N/NC(=S)Nc2cc(S(=O)(=O)N3CCOCC3)ccc2N2CCOCC2)c1O,5.8µM*,5.8µM*,?,-17.5%,?,?
COc1cc(NC(=O)Cn2nc(Cc3cccnc3)c3ccccc3c2=O)cc(OC)c1OC,0.5%,3.1%,i,0.8%,i,-2.5%
CCCCNC(=O)CCCN1C(=O)c2ccccc2Sc2ncccc21,-26.3%,?,·,·,·,·
Cc1nnc(NC(=O)CSC2CCCCC2)s1,1.84µM*,5.8µM*,i,13.8%,i,16.8%
COc1ccc(NC(=O)C2(C)Cc3c(-c4ccc(C(N)=O)cc4)ccnc3O2)cn1 (configuration not stated),?,?,?,-21.4%,i,?
O=C(O)/C=C/c1cccc(B(O)O)c1,-2.8%,14.4%,?,·,i,·
COc1ccc(-n2cc(-c3ccc(OC)c(OC)c3)[nH]c2=S)cc1,-4.1%,?,i,2.0%,i,1.6%
NS(=O)(=O)c1ccc(CCNC(=O)CN2C(=O)COc3ccc(S(=O)(=O)N4CCCC4)cc32)cc1,-6.6%,4.2%,?,-6.6%,?,13.8%
CCc1cc(Cn2nc(-c3ccccc3)cc2C(=O)NCc2cccs2)on1,16.4µM*,?,?,?,i,-23.6%
COc1cc2c(cc1OC)C(C1C(=O)CC(C)CC1=O)N(C(=O)CCl)CC2 (configuration not stated),4.3%,-13.5%,i,1.8%,i,-3.4%
NS(=O)(=O)c1ccc(NC(=O)Nc2ccc3c(c2)OCO3)cc1,4.4%,2.9%,i,-11.8%,?,?
[O-][N+](=Cc1ccccc1)CC1(O)CCCCC1,-0.2%,-9.8%,i,-1.0%,i,-5.8%
COc1ccc(C(=O)OCC(=O)N2CCCCCC2)cc1S(=O)(=O)N1CCOCC1,-11.0%,17.0%,i,7.2%,i,-3.3%
COc1ccc(C(O)c2ncc(-c3ccc4ccccc4c3)[nH]2)cc1F (configuration not stated),?,?,i,-21.7%,i,-24.6%
CC(C)(C)OC(=O)N1CCC(c2c(C(=O)NCC3CCN(C4CCCC4)C3)cnn2-c2cccc(Cl)c2)CC1 (configuration not stated),?,?,i,?,i,18.4µM*
CN(C)C(=O)CN1C(=O)NC2(CCCc3ccccc32)C1=O (configuration not stated),-3.7%,21.2%,i,-1.6%,?,-0.1%
O=C(N/N=C/c1ccc(OC(=O)c2ccccc2)cc1)c1ccc(CN2CCOCC2)cc1,?,11.6µM*,i,-19.6%,i,-18.2%
O=C(c1ccc(F)cc1)N1CCN(c2ccc([N+](=O)[O-])c(N3CCCCC3)c2)CC1,?,23.1µM*,i,4.2%,?,-0.6%
CCC(C)(C)NC(=O)C1CCC(CNS(=O)(=O)c2ccc3c(c2)CC(C)N3C(C)=O)CC1 (configuration not stated),16.4µM*,11.6µM*,·,·,·,·
O=C(NC1CCN(C(=O)Nc2cccc(Cl)c2)CC1)c1ccccc1,-20.1%,?,i,18.1%,i,8.4%
COc1ccc(Cl)cc1NC(=O)CSc1cn(CC(=O)N2CCCCCC2)c2ccccc12,13µM*,11.6µM*,·,·,·,·
O=C(NCc1cccs1)Nc1cccc(Cl)c1,-19.5%,-4.7%,i,-0.6%,i,-5.9%
SMILES,DT40 TDP1 CPT,TDP1 cell noCPT,KB-3-1 tox,HT1080-NT tox,KB-V1 cytotox,HT1080 IDH1KD tx
CCOC(=O)C1CCCN(C(=O)c2nn(-c3ccc(C)cc3)c(=O)c3c2c2ccccc2n3C)C1 (configuration not stated),?,?,i,·,i,·
Cc1ccc(CN(C)C(=O)CN2C(=O)NC3(CCCc4ccccc43)C2=O)c(C)c1 (configuration not stated),?,20.6µM*,i,-6.0%,i,-24.2%
O=C(Cc1ccc(F)cc1)Nc1cc(S(=O)(=O)N2CCOCC2)ccc1N1CCCCC1,?,23.1µM*,i,16.6%,i,3.9%
CCN(CC1COc2ccccc2O1)C(=O)c1ccc(Cl)c(S(=O)(=O)N2CC(C)OC(C)C2)c1 (configuration not stated),7.31µM*,4.61µM*,i,?,?,-0.8%
C[C@H](CO)N1C[C@H](C)[C@H](CN(C)Cc2ccncc2)Oc2cc(-c3ccccc3F)ccc2S1(=O)=O,14.6µM*,23.1µM*,i,12.5%,?,20.4%
CCn1c(CNc2ccc(C)cc2C)nnc1SCC(=O)N1CCCc2ccccc21,10.3µM*,?,i,-2.1%,i,2.5%
CCO[C@@H]1OC(C(N)=O)=C[C@H](c2ccc(C(F)(F)F)cc2)[C@H]1CCCO,-17.1%,-16.6%,i,-8.8%,i,-2.6%
CC1=C(C(=O)Nc2ccc(C)cc2C)C(c2ccc(C(=O)O)cc2)n2nc(SCc3ccccc3)nc2N1 (configuration not stated),-3.4%,-2.9%,i,·,i,·
O=C(Nc1ccccc1C(=O)NCCc1ccccc1)c1cnccn1,-2.1%,-10.7%,i,13.0%,i,-0.5%
Oc1ccc(O)cc1,20.6µM*,?,·,·,·,·
COc1ccc(NC2=CC(c3ccccc3)N(c3ccc(OC)cc3)C2=O)cc1 (configuration not stated),?,8.2µM*,i,-0.2%,i,?
C[C@@H]1CN([C@H](C)CO)C(=O)c2c(c3ccccc3n2C)-c2ccccc2CO[C@H]1CN(C)Cc1ccc(Oc2ccccc2)cc1,?,25.9µM*,?,?,?,?
